system: not listed separately; assay: probe aLAP1 signal on lysate-treated microarray – cell lysate, small-molecule microarray, COS7 lysate, primary screen (AID 1124); conditions: probe aLAP1, fluorescence, higher = more signal;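 note: lysate comes from COS7 cells expressing LAP1 and is applied at 0.3 µg/mL; score merges spot fluorescence near 667 nm with signal-to-noise over triplicate slides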

| Structure (SMILES) | composite z-score |
| --- | --- |
| COCCOC(=O)N1C(=O)[C@@]2(c3cc(C#CCC(C(=O)OC)C(=O)OC)ccc31)[C@H](c1ccccc1OCCO)N1[C@H](c3ccccc3)[C@H](c3ccccc3)OC(=O)[C@H]1[C@@H]2C(=O)N1CCN(c2ncccn2)CC1 | 0.596 |
| C=C(CCCC)/C(=C/C[C@@H](OC(=O)c1ccncc1)c1ccc(OCCO)cc1)c1cc(C(=O)OC)ccc1OC | 0.546 |
| CCCCN1CC=CC23O[C@@H]4C=CCCOC(=O)C4[C@H]2C(=O)N(CCCCCCO)[C@@H]3C1=O (stereo not given in full) | 0.316 |
| CN(C)CCCC[C@@H]1NC(=O)[C@H]2C[C@@H](C(=O)NCCCCCCN)[C@@H](c3ccc(O)cc3)N2C1=O | 1.09 |
| COc1ccc(-c2cc3c(c(-c4ccc(Oc5ccccc5)cc4)n2)[Si](C(C)C)(C(C)C)OC3)cn1 | -0.232 |

system: Sam68 (KHDRBS1); assay: compounds binding KHDRBS1 protein – biochemical, small-molecule microarray, 635 nm fluorescence, primary screen (AID 1125); conditions: higher = more signal;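 note: score merges 667 nm channel intensity with signal to noise over triplicate slides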

| Structure (SMILES) | composite z-score |
| --- | --- |
| CC#CC(=O)Oc1ccccc1C=CC(=O)OCC | 0.82 |
| CC(C)CNC(=O)[C@@]1(Cc2ccccc2I)c2ccccc2C(=O)N(C2CCCCC2)[C@H]1c1ccc(CO)cc1 | 0.342 |
| O=C(c1ccccc1)N1C(=O)[C@]2(COC(c3ccc(OCCCO)cc3)=N2)Cc2ccccc21 | 1.29 |
| CC(C)(C)OC(=O)CC[C@]1(C(=O)N2CCOCC2)N=C(c2ccc(OCCCO)cc2)O[C@H]1c1ccccc1N=[N+]=[N-] | 1.28 |
| COCCOC(=O)N1C(=O)[C@@]2(c3cc(C#CCC(C(=O)OC)C(=O)OC)ccc31)[C@H](c1ccccc1OCCO)N1[C@H](c3ccccc3)[C@H](c3ccccc3)OC(=O)[C@H]1[C@@H]2C(=O)NC[C@H](O)c1ccccc1 | 1.3 |
| COCCCNC(=O)[C@]1(CCC(=O)OC(C)(C)C)N=C(c2ccc(OCCCO)cc2)O[C@@H]1c1ccccc1CN=[N+]=[N-] | 1.3 |
| CCOC(=O)C1=C[C@@H](C(C)(C)C)N(S(=O)(=O)c2ccc(C)cc2)[C@H]1c1ccc(F)cc1 | 1.29 |
| COc1cc(NN2C(C(O)c3ccco3)C=CC3C(=O)N(c4ccccc4)C(=O)C32)cc(OC)c1OC (stereo not given) | 0.203 |
| CCC(CC)C(O)C1C=CC2C(=O)NC(=O)C2N1Nc1ccc(Cl)cc1Cl (stereo not given) | 0.887 |
| CCCC[C@H]1OB(O)C[C@H]2C1=C(COC)Cn1c(=O)n(-c3ccccc3)c(=O)n12 | 0.439 |
| C=C(COC)/C(=C/C[C@@H](OC(C)=O)c1ccc(OCCO)cc1)c1cnc2ccccc2c1 | 0.74 |
| CN(C)C(=O)[C@@]1(CCS(=O)(=O)c2ccccc2)COC(c2ccc(OCCCO)cc2)=N1 | 0.203 |
| CCCCCCc1nc(-c2ccc(OC)nc2)cc2c1[Si](C(C)C)(C(C)C)O[C@H]2c1ccccc1 | -0.187 |
| O=C(CS)NCCCCCCNC(=O)[C@@H]1C[C@@H]2C(=O)N[C@@H](Cc3ccccc3)C(=O)N2[C@@H]1c1cccc(OCCO)c1 | 1.29 |
| COC(=O)[C@@]1(Cc2ccc(OC)cc2)[C@H]2c3cc(C(=O)N(C)C)n(Cc4ccc(S(C)(=O)=O)cc4)c3C[C@H]2CN1C(=O)c1ccccc1 | 0.549 |
| O=C1C[C@@](C(=O)NC2CC2)(c2ccc([N+](=O)[O-])cc2)[C@@H](c2ccc(CO)cc2I)N1C1CCCCC1 | 1.29 |
| CN1C=C(C(=O)OCCS(C)(=O)=O)C(C(=O)OCCS(C)(=O)=O)=CC(c2ccc(CO)cc2)=CC1C1CC1 (stereo not given) | 0.449 |
| O=C1NC(=O)C2C1C=CC(C(O)c1cc(C(F)(F)F)cc(C(F)(F)F)c1)N2Nc1ccccn1 (stereo not given) | 0.079 |
| CN(C)CCCCCCNC(=O)[C@@H]1C[C@@H]2C(=O)N[C@@H](Cc3ccccc3)C(=O)N2[C@@H]1c1ccc(O)cc1 | 1.31 |
| Cc1nc2cc(Br)ccc2c(=O)o1 | 0.384 |
| O=C(NC1CC1)[C@@H]1c2ccccc2C(=O)N(Cc2ccccc2Cl)[C@H]1c1ccc(CO)cc1 | 1.33 |
| O[C@@H](Cc1ccccc1)[C@H]1C2C=CCCC=C2CN1Cc1cccc(Cl)c1 (stereo not given in full) | 1.31 |
| COCCOC(=O)N1C(=O)[C@@]2(c3cc(C#CCNC(N)=O)ccc31)[C@H](C(=O)N1CCN(c3ncccn3)CC1)[C@H]1C(=O)O[C@H](c3ccccc3)[C@H](c3ccccc3)N1[C@@H]2c1ccc(OCCO)cc1 | 1.29 |
| COCCOC(=O)N1C(=O)[C@@]2(c3cc(C#CCNC(N)=O)ccc31)[C@H](C(=O)Nc1nc3ccccc3s1)[C@H]1C(=O)O[C@H](c3ccccc3)[C@H](c3ccccc3)N1[C@@H]2c1ccc(OCCO)cc1 | 1.1 |
| CC(C)C(O)C1C=CC2C(=O)N(c3ccccc3)C(=O)C2N1Nc1ccc([N+](=O)[O-])cc1 (stereo not given) | 1.13 |

— PubChem BioAssay
